“And” between values parts separate entries of the source, which are not always exact repeats. Equal values may be shown once. Hit rate of the full screen: of about 5,500 compounds, about 2,000 (36%) were called active. Inconclusive results (about 18%) are left out. Rule as the data show it: active = normalized growth mostly below about 0.91 (no sharp cut-off); inconclusive = no clear call, values can overlap the other calls; inactive = mostly above about 0.92. The list shows a part of the results.
Assay: chemical genetic growth profiling, strain panel (AID 1159580);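 also: tested at 20 µM; growth read once vehicle control cultures reached saturation at 30 °C; 1 = growth at the plate median or of vehicle wells; lower values mean less growth of the strain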
Settings: S. cerevisiae deletion strains, growth OD

Measured: normalized growth

COC1=C(OC)C(=O)C(C/C=C(\C)CC/C=C(\C)CC/C=C(\C)CC/C=C(/C)CC/C=C(\C)CC/C=C(\C)CC/C=C(\C)CC/C=C(\C)CC/C=C(\C)CCC=C(C)C)=C(C)C1=O
inactive: locus YAL013W, strain DEP1, active compounds read low 0.999 | locus YAL021C, strain ccr4, active compounds read low 0.983 | locus YAL026C, strain drs2, active compounds read low 0.97 | locus YAL030W, strain snc1, active compounds read low 0.989 | locus YBL061C, strain skt5, active compounds read low 0.996 | locus YBR009C, strain hhf1, active compounds read low 1.01 | locus YBR021W, strain FUR4, active compounds read low 1.07 | locus YBR023C, strain chs3, active compounds read low 0.978 | locus YBR171W, strain sec66, active compounds read low 0.973 | locus YBR229C, strain ROT2, active compounds read low 0.959 | locus YBR231C, strain swc5, active compounds read low 0.974 | locus YBR279W, strain paf1, active compounds read low 0.989 | locus YCL011C, strain gbp2, active compounds read low 0.96 | locus YCL016C, strain dcc1, active compounds read low 0.994 | locus YCL029C, strain bik1, active compounds read low 0.969 | locus YCL069W, strain vba3, active compounds read low 0.972 | locus YCR088W, strain abp1, active compounds read low 0.972 | locus YDL005C, strain med2, active compounds read low 0.977 | locus YDL035C, strain GPR1, active compounds read low 1.03 | locus YDL040C, strain nat1, active compounds read low 0.983 | locus YDL074C, strain BRE1, active compounds read low 1.11 | locus YDL101C, strain DUN1, active compounds read low 0.982 | locus YDL134C, strain PPH21, active compounds read low 1.01 | locus YDL185W, strain tfp1, active compounds read low 0.991 | locus YDL192W, strain arf1, active compounds read low 1.02 | locus YDR001C, strain nth1, active compounds read low 0.989 | locus YDR069C, strain doa4, active compounds read low 0.96 | locus YDR101C, strain arx1, active compounds read low 1.02 | locus YDR137W, strain rgp1, active compounds read low 0.983 | locus YDR159W, strain sac3, active compounds read low 0.963 | locus YDR162C, strain NBP2, active compounds read low 0.972 | locus YDR195W, strain ref2 0.963 | locus YDR297W, strain sur2, active compounds read low 0.975 | locus YDR318W, strain mcm21, active compounds read low 0.984 | locus YDR334W, strain swr1, active compounds read low 0.969 | locus YDR335W, strain msn5, active compounds read low 0.974 | locus YDR388W, active compounds read low 1 | locus YDR392W, strain spt3, active compounds read low 0.967 | locus YDR502C, strain sam2, active compounds read low 0.989 | locus YEL003W, strain gim4, active compounds read low 0.983 | locus YEL037C, strain rad23, active compounds read low 0.981 | locus YEL061C, strain CIN8 (second series), active compounds read low 0.941 | locus YEL061C, strain CIN8, active compounds read low 1.01 | locus YER015W, strain faa2, active compounds read low 0.979 | locus YER016W, strain bim1, active compounds read low 0.978 | locus YER110C, active compounds read low 0.983 | locus YER111C, strain swi4, active compounds read low 0.958 | locus YER155C, strain BEM2 (second series), active compounds read low 0.982 | locus YER155C, strain BEM2, active compounds read low 1 | locus YER167W, strain BCK2, active compounds read low 1 | locus YFR010W, strain ubp6, active compounds read low 0.964 | locus YGL078C, strain dbp3, active compounds read low 1.01 | locus YGL086W, strain mad1, active compounds read low 1.04 | locus YGL167C, strain pmr1, active compounds read low 0.981 | locus YGL173C, strain kem1, active compounds read low 0.982 | locus YGL227W, strain vid30, active compounds read low 0.96 | locus YGL240W, strain doc1, active compounds read low 0.974 | locus YGL248W, strain PDE1, active compounds read low 0.999 | locus YGL253W, strain hxk2, active compounds read low 0.988 | locus YGR078C, strain PAC10, active compounds read low 0.996 | locus YGR135W, strain pre9, active compounds read low 1 | locus YGR252W, strain gcn5, active compounds read low 1.02 | locus YHR013C, strain ard1, active compounds read low 0.957 | locus YHR027C, strain rpn1, active compounds read low 0.968 | locus YHR030C, strain SLT2, active compounds read low 1.02 and 1.01 | locus YHR079C, strain IRE1 (second series), active compounds read low 0.986 | locus YHR079C, strain IRE1, active compounds read low 1.02 | locus YHR094C, strain hxt1, active compounds read low 0.999 | locus YHR129C, strain ARP1, active compounds read low 1.01 | locus YHR142W, strain chs7, active compounds read low 0.972 | locus YHR200W, strain rpn10, active compounds read low 0.976 | locus YIL066C, strain RNR3, active compounds read low 1.01 | locus YIL073C, strain SPO22, active compounds read low 1.03 | locus YIL125W, strain kgd1, active compounds read low 0.998 | locus YIR030C, strain dcg1, active compounds read low 0.995 | locus YJL092W, strain hpr5, active compounds read low 0.958 | locus YJL095W, strain BCK1 (second series), active compounds read low 0.973 | locus YJL095W, strain BCK1, active compounds read low 1.01 and 0.989 | locus YJL115W, strain asf1, active compounds read low 0.969 | locus YJL129C, strain trk1, active compounds read low 0.979 | locus YJL134W, strain LCB3, active compounds read low 0.991 | locus YJL154C, strain vps35, active compounds read low 0.976 | locus YJL164C, strain tpk1, active compounds read low 0.999 | locus YJL166W, strain qcr8, active compounds read low 0.978 | locus YJL168C, strain set2, active compounds read low 0.994 | locus YJL187C, strain SWE1 (second series), active compounds read low 0.985 | locus YJL187C, strain SWE1, active compounds read low 0.984
